Screening data: PubChem BioAssay, NMMLSC
Sampled rows, rich in hits. Any-hit rate of the full collection: about 2.5%.
MEKK2 WT-MEK5: raises or lowers MEK5 binding to wildtype human MEKK2 PB1 domain | Q9Y2U5 | bead flow cytometry, Alexa488-MEK5 binding to MEKK2 WT; actives lie on both sides | binding response (% of control), % at 10 µM | actives 1.1% (n = 290,000) | AID 1531; in the data active = binding response below about 67% or above about 130%
MEKK2mut PB1 HTS: signal of MEK5 binding to mutant human MEKK2 PB1 domain | bead flow cytometry, Alexa488-MEK5 binding to MEKK2 mutant | percent response, % at 10 µM | actives 0.35% (n = 290,000) | AID 1530; in the data active = percent response above about 24%, passing the limit was not always enough
MEKK3 PB1 HTS: raises or lowers MEK5 binding to the human MEKK3 PB1 domain | AID 1529 | binding response (% of control), % at 10 µM | Q99759 | actives 1.4% (n = 290,000) | bead-based flow cytometry, Alexa488-MEK5 binding to MEKK3; actives lie on both sides; 0 = blocked by unlabeled MEK5, 100 = vehicle;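 active = binding response more than 3 SD above or below the average of its plate-row segment, actives on both sides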;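 also: Alexa488 bead fluorescence after subtracting the streptavidin-only scavenger bead signal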
GRK2 aptamer HTS: blocks RNA aptamer binding to human GRK2 | bead flow cytometry, FAM-aptamer displacement from GRK2 | actives 0.59% (n = 330,000) | P25098 | inhibition of aptamer binding, % at 10 µM;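 active = inhibition of aptamer binding above 40%, roughly 3 SD of noise, on plates passing a quality check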;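 also: median bead fluorescence of bound FAM aptamer so fluorescent compounds give negative values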
Target sequence (P25098 whole entry, looked up): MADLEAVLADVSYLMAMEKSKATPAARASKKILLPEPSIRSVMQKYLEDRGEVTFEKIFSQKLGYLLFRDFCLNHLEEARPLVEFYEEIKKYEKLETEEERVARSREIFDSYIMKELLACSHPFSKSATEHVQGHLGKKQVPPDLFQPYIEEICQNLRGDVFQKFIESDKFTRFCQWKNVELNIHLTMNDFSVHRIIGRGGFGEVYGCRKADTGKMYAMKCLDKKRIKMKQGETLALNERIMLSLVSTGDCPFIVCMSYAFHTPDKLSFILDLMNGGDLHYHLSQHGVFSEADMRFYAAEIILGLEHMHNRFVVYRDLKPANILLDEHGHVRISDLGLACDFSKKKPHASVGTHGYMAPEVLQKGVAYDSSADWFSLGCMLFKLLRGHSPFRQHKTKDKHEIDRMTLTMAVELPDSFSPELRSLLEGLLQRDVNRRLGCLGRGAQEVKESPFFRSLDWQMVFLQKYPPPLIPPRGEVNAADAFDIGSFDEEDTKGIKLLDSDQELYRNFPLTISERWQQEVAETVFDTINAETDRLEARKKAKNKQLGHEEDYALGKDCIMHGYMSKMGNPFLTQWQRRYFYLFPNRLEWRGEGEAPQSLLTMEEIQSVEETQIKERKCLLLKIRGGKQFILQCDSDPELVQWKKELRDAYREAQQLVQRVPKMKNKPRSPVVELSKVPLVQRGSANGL
MEKK2wt confirm: raises or lowers MEK5 binding to wildtype human MEKK2, retest. bead flow cytometry, Alexa488-MEK5 binding to MEKK2 WT; actives lie on both sides. actives 2.4% (n = 5,900). shares compounds with MEKK3 PB1 HTS. binding response (% of control), % at 10 µM; in the data active = binding response below about 16% or above about 210%; inactive = in between
MEKK2mut-MEK5: signal of MEK5 binding to mutant human MEKK2, retest | shares compounds with MEKK3 PB1 HTS | bead flow cytometry, Alexa488-MEK5 binding to MEKK2 mutant | percent response, % at 10 µM | actives 2% (n = 5,900) | AID 1893; in the data active = percent response mostly above about 71%, no sharp cut-off; inactive = mostly below about 38%;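 also: higher means compound restores mutant binding toward wildtype level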
MEKK3 confirm: MEKK3-MEK5 PB1 inhibition, single concentration confirmation; shares compounds with MEKK3 PB1 HTS; bead flow cytometry, Alexa488-MEK5 binding to MEKK3; active compounds read low; binding response (% of control), % at 10 µM; actives 1.8% (n = 5,900); AID 1894;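 active = binding response below 72% of control, or above a set upper limit, though filed actives all read lower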;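 also: 100% = DMSO only wells and 0% = binding blocked by excess unlabeled MEK5; lower values mean stronger disruption of MEK5 binding to MEKK3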
Active calls of the source: *; · = no result given; [ ] = remark or other dose.

SMILES	MEKK2 WT-MEK5	MEKK2mut PB1 HTS	MEKK3 PB1 HTS	GRK2 aptamer HTS	MEKK2wt confirm	MEKK2mut-MEK5	MEKK3 confirm
CCC(CC)NC(=O)CON=C1c2ccccc2-c2ccccc21	107	0	146*	1	99	-2	102
CN(C)CC(CCC(CN(C)C)C(O)(c1ccccc1)c1ccccc1)C(O)(c1ccccc1)c1ccccc1 (stereo not given)	149*	21	108	·	161	45	117
O=C1CN(C(=O)c2ccc(Cl)c([N+](=O)[O-])c2)c2ccccc2N1	101	5	100	3	·	·	·
CC(NCc1ccc(OCc2ccc(Cl)cc2)cc1)C(O)c1ccccc1 (stereo not given)	144*	4	94	0	160	33	96
CN1CCN(C2=Cc3ccccc3Sc3cc(F)c(Cl)cc32)CC1	134*	10	99	0	163	30	103
C/C=C/c1ccc(OCC(O)CNCC(c2ccc(OC)cc2)N(C)C)c(OC)c1 (stereo not given)	146*	19	111	0	120	7	101
CC(=O)Oc1ccc(C(=O)Cc2ccc3ccccc3n2)c(O)c1C	105	7	135*	1	110	3	108
CSCC[C@H](NC(=O)[C@@H]1Cc2ccccc2CN1)C(=O)Nc1ccc2c(c1)OCO2	103	2	96	1	·	·	·
COc1nc(-c2ccccc2)ccc1-c1noc(COc2ccccc2)n1	123	6	132*	3	100	0	101
Cc1ccc(CSc2nnc(C)c(=O)n2N)cc1	101	-1	131*	2	102	2	100
CCOC(=O)Cc1nc(-c2ccccc2)n[nH]1	1.0*[inhibitor]	-3	91	0	95	-6	93
O=C(O)c1ccccc1C(=O)Nc1ccccc1	103	2	101	3	·	·	·
Cc1c(C)[n+](=O)c(-c2cccs2)c(C)n1[O-]	0.0*[inhibitor]	-9	1.0*[inhibitor]	0	98	-6	103
O=c1[nH]cc(I)cc1I	38*[inhibitor]	-27	37*[inhibitor]	·	101	4	102
CSCC[C@H](NC(=O)c1cc([N+](=O)[O-])ccc1Cl)c1nc2ccccc2[nH]1	109	1	143*	4	97	3	100
CCn1cc(C(=O)NCCc2ccccc2)c(=O)c2cc(F)c(N3CCN(C)CC3)cc21	115	5	101	0	·	·	·
S=C(Nc1cccc(Cl)c1)NC1CC2CCCC(C1)N2C1CCCC1 (stereo not given)	125	1	105	0	·	·	·
O=C(CCOc1ccccc1)Nc1cccc(S(=O)(=O)Nc2ccccc2Cl)c1	99	-2	151*	0	103	-3	101
O=C1C(=O)N(Cc2cccnc2)C(c2cccc([N+](=O)[O-])c2)/C1=C(/O)c1ccc2c(c1)OCO2 (stereo not given)	100	5	105	0	·	·	·
CCC(C)n1c(=S)[nH]c2ccccc2c1=O (stereo not given)	91	-12	96	0	·	·	·
CSCCC(NC(=O)OCc1ccccc1)C(=O)NCc1cccnc1 (stereo not given)	105	-3	102	2	·	·	·
CN(C)CCN(C(=O)c1ccc(S(=O)(=O)N2CCc3ccccc32)cc1)c1nc2ccc(F)cc2s1	124	14	102	0	·	·	·
O=C(NCc1cccnc1)c1ccc(Cn2cc(C(F)(F)F)ccc2=O)cc1	81	-32	69*[inhibitor]	5	97	0	97
CCN(CC)c1ccc(/C=N/Nc2nc3ccccc3[nH]2)c(O)c1	129	31*	107	10	131	21	103
Cc1ccc(C(=O)COC(=O)c2c(C)cc(=O)oc2C)cc1[N+](=O)[O-]	106	1	160*	3	105	8	102
SMILES	MEKK2 WT-MEK5	MEKK2mut PB1 HTS	MEKK3 PB1 HTS	GRK2 aptamer HTS	MEKK2wt confirm	MEKK2mut-MEK5	MEKK3 confirm
Cc1ccc(-c2cc(C(=O)N(C)CC(=O)Nc3ccccc3Br)c3ccccc3n2)o1	·	·	·	0	·	·	·
COc1cc(/C=C(\C#N)C(=O)NCCc2ccccc2)cc(OC)c1O	105	2	101	4	·	·	·
COc1ccc(NC(=O)c2ccccc2OCc2c(C)noc2C)cc1OC	106	4	101	26	·	·	·
Cn1ncc(Br)c1C(=O)O	101	-2	96	3	·	·	·
Cc1ccc(S(=O)(=O)NC(=O)Nc2cccc(S(=O)(=O)N(C)C)c2)cc1	·	·	·	0	·	·	·
COC(=O)CNC(=O)COC(=O)/C=C/c1ccccc1[N+](=O)[O-]	91	-9	96	0	·	·	·
O=C(CSc1nc(C2CCCCC2)n(-c2ccccc2)n1)NCCN1C(=O)CSC1=O	109	11	104	0	·	·	·
COCCCn1c(SCC(=O)Nc2ccc(C(C)=O)cc2)nc2ccccc2c1=O	48	-19	39*[inhibitor]	0	105	3	102
Cc1ccc2nc(=O)c(NNc3ccccc3)cnc2c1	97	-1	98	4	·	·	·
COC(=O)/C=C/c1ccccc1CN1[C@@H](CC(=O)OC)c2ccccc2S1(=O)=O	·	·	·	0	·	·	·
Cc1cc2ccccc2n1CCNC(=O)COc1ccccc1	33*[inhibitor]	-27	58*[inhibitor]	0	65	-16	88
C1CCC(C(CC2CCCCN2)C2CCCCC2)CC1 (stereo not given)	171*	17	86	0	140	28	102
CCOC(=O)C1CCN(C(=O)C2CCC(=O)N(CC3CCCCC3)C2)CC1 (stereo not given)	93	-3	101	1	·	·	·
Cc1cc(C(=O)OC(C)C(=O)N2CCc3ccccc32)ccc1[N+](=O)[O-] (stereo not given)	·	·	·	0	·	·	·
NC(=S)N=Nc1c(O)n(Cc2ccccc2)c2ccccc12	99	22	103	0	·	·	·
CCN(CC)CCNC(=O)c1ccc(NC(=O)c2ccc(COc3ccccc3)cc2)cc1	162*	26*	101	0	168	31	106
Cc1ccccc1OCCC(=O)N(CC(C)C)c1c(N)n(Cc2ccccc2)c(=O)[nH]c1=O	·	·	·	2	·	·	·
CCc1nnc(NC(=O)C2CC(=O)N(Cc3ccco3)C2)s1 (stereo not given)	116	6	122*	0	101	-3	100
O=C(CCNS(=O)(=O)c1ccc(Br)cc1)NCc1ccc(Cl)cc1	100	-1	101	3	·	·	·
